# From PubChem BioAssay
# TDP1 cell noCPT: qHTS for Inhibitors of human tyrosyl-DNA phosphodiesterase 1 (TDP1): qHTS in cells in absence of CPT | 15% of 420,000 active | Potency, µM (titrated, usually from 46.2 µM), usual class: inhibitors | DT40 Tdp1-/- hTDP1 cells, no CPT, ATP luminescence, 48 h; further: nearly all actives have a fitted effect of over 55% in size
#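 Seeded 400 DT40-hTDP1 cells/well (vehicle DMSO, no 20 nM CPT); pinned compounds; ≥48 hr at 37 °C; CellTiter-Glo luminescence as viability measure.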
# IL-1B inflam inh: inflammasome signaling inhibition, IL-1 beta readout; THP-1 LPS/ATP IL-1B secretion, AlphaLISA, 16 h; stronger effect = lower value; activity change, % at 57.5 µM; 4.7% of 360,000 active; in the data active means activity change below about -50%; inconclusive means mostly about -30% to -49%
#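 THP-1 cells pretreated 1 hr with compounds (up to 57.5 uM final), then stimulated with LPS (250 ng/mL final) plus ATP (1.25 mM final); secreted IL-1B measured by AlphaLISA after 16 hr, decreased signal indicating inhibition.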
# HT1080-NT tox: kills 2HG-producing HT-1080-NT fibrosarcoma cells; HT-1080-NT fibrosarcoma viability, CellTiter-Glo ATP luminescence, 48 h; Potency, µM (highest dose often 46.1 µM), actives largely listed as cytotoxic; 1.6% of 360,000 active; AID 686970;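 further: NT is the 2HG producing partner of a matched IDH1 knockdown line; nearly all actives have a fitted effect of over 55% in size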
#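 Viability by CellTiter-Glo luminescence after 48 h compound exposure at 37C of HT-1080-NT cells (750/well, RPMI, 5% FBS). % activity scaled between DMSO wells and medium-only wells, then curve-fitted and categorized by curve class.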
# HT1080 IDH1KD tx: HT-1080 IDH1 knockdown cell toxicity (counter line) | HT-1080 IDH1 knockdown viability, ATP luminescence, 48 h | Potency, µM (highest dose often 46.1 µM), actives largely listed as cytotoxic | 2% of 360,000 active
#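 Viability of IDH1-knockdown HT-1080 fibrosarcoma cells was assessed by CellTiter-Glo after 48 h at 37 °C with titrated compound; concentration-effect curves were classified by fit quality and response size.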
# TDP1 cell CPT: growth inhibition of DT40 Tdp1-/-;hTDP1 cells with camptothecin (screen for TDP1 inhibitors); 12% of 420,000 active; AID 686979; Potency, µM (series often up to 46.2 µM), hits mostly inhibitors; chicken DT40 Tdp1-/-;hTDP1 cells + 20 nM CPT, ATP luminescence, 48 h; further: nearly all actives have a fitted effect of over 55% in size
#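 Cell growth measured by CellTiter-Glo luminescence after a minimum 48 h, 37 C compound exposure with 20 nM CPT in Tdp1-knockout DT40 cells stably expressing hTDP1, seeded 400/well; qHTS titration format.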
# Hits are given with their value; - = inactive; ? = inconclusive; . = no result given; ! = not confirmed by another sample; [ ] = dose if it differs, or a comment. Sampled rows, rich in hits. Any-hit rate of the full collection: about 19%. Unless noted, the call rests on the fitted dose curve; in most records, active means well fitted curve in the direction sought with a large enough effect; inconclusive means small, poorly fitted or top-dose-only effect, or another doubt; inactive means no such curve, though single readings can be large; an effect the other way counts as inactive or inconclusive.
SMILES,TDP1 cell noCPT,IL-1B inflam inh,HT1080-NT tox,HT1080 IDH1KD tx,TDP1 cell CPT
O=[N+]([O-])c1ccc(Cl)cc1Sc1nc2ccccc2o1,?,-58.2,-,-,?
O=C(c1ccc(-c2ccc(Cl)cc2)o1)N1CCN(c2ccc([N+](=O)[O-])cc2Cl)CC1,2.6µM,-,?,?,5.2µM
CC(C)C(=O)Nc1ccc(-c2nnc(-c3ccccc3)o2)cc1,?,-,-,-,-
CC(CCc1ccccc1)NC(=O)COC(=O)c1ccc([N+](=O)[O-])cc1 (stereo unspecified),-,-,-,-,-
O=C(c1ccccc1F)N1CCN(c2ccc([N+](=O)[O-])c(N3CCOCC3)c2)CC1,-,-,-,-,-
C(=Nc1cccnc1)c1ccnc2ccccc12,1.8µM,.,.,.,2µM
Cn1c(N)c(C(=O)COC(=O)C2CCCN2C(=O)c2cccs2)c(=O)n(C)c1=O (stereo unspecified),-,-,-,-,-
CCCSc1nnc(NC(=O)CCc2ccccc2)s1,-,-,-,-,-
Cn1c(=O)c2c(nc(N3CCOCC3)n2CCSc2ncccn2)n(C)c1=O,23µM,-,-,-,21µM
COc1ccc(N(Cc2cc(=O)[nH]c3ccccc23)C(=O)CCl)cc1,2.06µM,-98.2,3.26µM,23.1µM,2.06µM
O=C(c1cccs1)N1CCN(C/C=C/c2ccccc2)CC1,?,-,-,-,?
Cc1ccccc1-c1cc2nc(NCCCN(C)C)n(C)c(=O)c2s1,?,-81.5,?,?,?
C/C(=N\NC(=O)c1n[nH]c2c1CCC2)c1cccs1,-,.,-,-,-
CC(C)CC#Cc1ccc2c(c1)O[C@H](CN(C)C(=O)Nc1ccccc1)[C@@H](C)CN([C@H](C)CO)S2(=O)=O,-,-,-,-,-
CCOC(=O)c1cnc2ccc(OCC)cc2c1NCc1ccccc1OC,5.2µM,-89,21µM,?,5.2µM
COc1cc(C(=O)NNC(=O)c2ccc(NC(C)=O)cc2)cc(OC)c1OC,-,-,-,-,-
Cc1ccc(Oc2nnc(-c3cccs3)c3ccccc23)cc1C,?,-,?,?,18µM
CCc1ccc(NC(=O)CN(CC(=O)Nc2ccc(CC)cc2)CC(C)O)cc1 (stereo unspecified),?,-,-,-,?
Cc1cc(C)n(Cc2ccc(C(=O)N/N=C/c3ccc(-c4ccc([N+](=O)[O-])cc4)o3)o2)n1,10µM,-,?,?,?
Cc1ccc(C(=O)NCCn2c(C)cc3ccccc32)cc1C,10.3µM,.,.,.,11.6µM
COc1ccccc1NC(=O)N1CCc2c([nH]c3ccccc23)C1C(F)(F)F (stereo unspecified),-,-60.5,-,-,-
CCC(CCC(=O)Nc1ccc(S(N)(=O)=O)cc1)C(=O)O (stereo unspecified),-,-,-,-,-
COCCN=c1scc(-c2cc(OC)c(OC)c(OC)c2)n1/N=C/c1c(C)[nH]c2ccccc12,18.4µM,?,?,?,?
CCOc1cc(-c2nc3ccccn3c2NCC2CCCO2)ccc1O (stereo unspecified),-,-,-,-,-
CCOC(=O)C1(C)/C(=N/Nc2ccccc2OC)C(=O)C(=O)N1c1ccccc1 (stereo unspecified),13µM,-,-,-,23.1µM
SMILES,TDP1 cell noCPT,IL-1B inflam inh,HT1080-NT tox,HT1080 IDH1KD tx,TDP1 cell CPT
COc1ccccc1NS(=O)(=O)c1cc([N+](=O)[O-])ccc1N/N=C/c1c[nH]c2ccccc12,?,-81,?,?,?
O=C1CCC[C@@H]2C[C@@]3(C[C@@H]4CCN1[C@H]24)Nc1ccccc1NC3=NC1CCCCC1,-,.,.,.,-
Cc1ccc(C(=O)Nc2ncc(Cc3ccccc3)s2)o1,-,-,.,.,-
OC(c1ccc(Cl)c(Cl)c1)c1ncc(-c2ccccc2C(F)(F)F)[nH]1 (stereo unspecified),18.4µM,-,?,?,?
CSC(=NCc1ccco1)NC#N,-,-,-,-,-
CO/N=C/c1ccc(N2CCCC2)c([N+](=O)[O-])c1,-,-,-,-,-
C=CCn1c(=O)c2ccccc2n2nnc(C(=O)OCC)c12,-,-,-,-,-
CN(Cc1ccccc1)c1nc2c(c(=O)n(C)c(=O)n2C)n1CCSc1ncccn1,18µM,-,-,-,23µM
COc1ccc(-c2csc(-n3cccn3)n2)cc1,-,-,-,-,-
Cc1cc([N+](=O)[O-])ccc1-c1ccc(/C=N/NC(=O)c2ccc(Br)o2)o1,?,?,-,-,?
Cn1c(=O)c2c(nc(CN3CCN(c4ccccc4)CC3)n2Cc2c(F)cccc2Cl)n(C)c1=O,8.2µM,-,-,-,21µM
CCCCNC(=O)c1cnn2c(C)c(Cc3c(F)cccc3Cl)c(C)nc12,3.7µM,.,.,.,7.3µM
Cc1cc(C(=O)NCc2ccc(C(=O)O)o2)c(C)o1,-,-,-[9.24 µM],-,-
Cn1nc(C(C)(C)C)cc1N1C(=O)CCC1(C)C(=O)NC1CCCC1 (stereo unspecified),-,-,-,-,-
Cc1ccsc1C(=O)N1CCC1(C)C(=O)NCc1cccnc1 (stereo unspecified),-,-,-,-,-
O=C(CSC1=NS(=O)(=O)c2ccccc2N1)Nc1nccs1,-,-,-,-,-
Cc1cc2oc(C(=O)N(Cc3ccco3)Cc3ccccc3Cl)c(C)c2cc1C,15µM,.,.,.,?
COc1ccc(-c2cc(C(=O)N/N=C/c3cccnc3)c3ccccc3n2)cc1,?,-,?,?,9.2µM
Clc1ccc2c(c1)-c1c(cnc3cc(-c4ccccc4)nn13)CO2,-,.,.,.,-
COc1cccc(NC(=O)C2CCCN2C(=O)NC2CCCCC2)c1 (stereo unspecified),-,-,-,-,-
CCO[C@@H]1OC(C(=O)N2CCCCCCC2)=C[C@H](c2ccc(C(F)(F)F)cc2)[C@H]1CCCO,23µM,-,-,-,?
COc1ccc(-c2csc3nc(C)n(-n4cccc4)c(=O)c23)cc1OC,23.1µM,-,-,-,16.4µM
Cc1ccc2[nH]c(=O)c(CN(CCCN3CCOCC3)C(=O)Nc3ccc(Cl)cc3)cc2c1,16µM,-,-,-,15µM
Cc1cc(Nc2ccc(Br)cc2)nc(-c2ccccc2O)n1,-,-,-,-,?
Fc1ccccc1N1CCN(C(c2ccnc3ccccc23)c2nnnn2-c2ccc3c(c2)OCCO3)CC1 (stereo unspecified),21µM,-,-,-,?
CC[C@@]1(c2ccccc2OC)C(=O)N(C(=O)OC)N1C(=O)OC,?,-87,-,-,?
COc1cc(C)c(C)cc1S(=O)(=O)N1CCN(Cc2ccc3c(c2)OCO3)CC1,?,-,-,-,-
CC(C)(C)CC(C)(C)N=C1Nc2ccc(Cl)cc2NC12C[C@H]1CCC(=O)N3CC[C@@H](C2)[C@@H]13 (stereo partly specified),13µM,.,.,.,?
